{"source": "PubChem BioAssay (Tox21)", "note": "A number with no mark means an inactive call. Activity calls are given as the source filed them. The call rests on the fitted dose curve; in most records, active means well fitted curve in the direction sought with a large enough effect in the repeat runs; inconclusive means weak or mixed curves; inactive means flat fitted curve, though single readings scatter. On the % scale 0 is the no-effect control and ±100 the full control effect; potency means the concentration at half of the fitted maximal effect; tags describe the fitted curve by direction and shape or compound fluorescence and quenching.", "data": [{"experiment": "qHTS assay to test for compound auto fluorescence at 460 nm (blue) in HEK293 cells (AID 720678)", "details": "blue autofluorescence 405/460 nm; series mostly up to 91.3 µM; fluorescence, % of triamterene: at the top concentration", "from_the_text": "National Center for Advancing Translational Sciences [NCATS]\nNIH Chemical Genomics Center [NCGC]\nU.S. Environmental Protection Agency [EPA]\nNational Institutes of Environmental Health Sciences [NIEHS]\nNational Toxicology Program [NTP]\nU.S. Food and Drug Administration [FDA]\nCompound auto fluorescence often interferes with screening of the compound library against various biological targets and signaling pathways. Some of these compounds may have fluorophoric properties. Such properties may interfere with the assay outputs resulting in false positives and/or negatives. To decrease such complications and ensure the compound activities are relevant in terms of biological response, the Tox21 10K compound library was screened for auto fluorescence.\nFrom the fluorophores used as reporter signals in our screening assays, the auto fluorescence equivalencies of compounds against three fluorophores have been evaluated: Triamterene, Fluorescein and Rose Bengal sodium for blue, green and red fluorescence, respectively. The fluorescence intensities were measured using Excitation/Emission wavelengths at 405/460nm, 485/535nm and 540/590nm for blue, green and red labels, respectively. This assay includes the blue fluorescence data.\nTox21 Assay Protocol Summary:\n2,000 HEK293 cells in 5 uL of culture medium containing 10% dialyzed FBS per well were dispensed into black wall/clear bottom 1536-well plates using a Multidrop Combi Dispenser (Thermo Scientific). The assay plates were incubated for 4-5 hr at 37C to allow cell attachment to the well bottom, followed by the transfer of 23 nL compound or DMSO vehicle by a pintool work station (Kalypsys, San Diego, CA). After the assay plates were incubated overnight at 37C and 5% CO2, fluorescence intensities in the assay plates were measured by an Envision (PerkinElmer, Shelton, CT) plate reader using three labels for measuring blue, green and red fluorescence at […] 460, 535 and 590nm respectively.", "values": [{"smiles": "O=C(CCl)C(Cl)Cl", "fluorescence, % of triamterene": "-0.0142%"}, {"smiles": "C[C@@H]1O[C@@H](O[C@@H]2C=C3CC[C@@H]4[C@H](CC[C@]5(C)[C@@H](c6ccc(=O)oc6)CC[C@]45O)[C@@]3(C)CC2)[C@H](O)[C@H](O)[C@H]1O", "fluorescence, % of triamterene": "0.167% [at 18.6 µM]"}, {"smiles": "Nc1ccc(Cc2ccc(N)c(Cl)c2)cc1Cl", "fluorescence, % of triamterene": "-0.424%"}, {"smiles": "CC(C)Oc1cccc(NC(=O)c2ccccc2C(F)(F)F)c1", "fluorescence, % of triamterene": "-0.294%"}, {"smiles": "C1CCC2CCCCC2C1", "note": "(stereo not given)", "fluorescence, % of triamterene": "0.0224% [at 95.7 µM]"}, {"smiles": "C[C@]12CC[C@@H]3c4ccc(OC(=O)N(CCCl)CCCl)cc4CC[C@H]3[C@@H]1CC[C@@H]2O", "fluorescence, % of triamterene": "0.0399% [at 46 µM]"}, {"smiles": "CCCCCCCCCCCCCC[P+](CCCCCC)(CCCCCC)CCCCCC", "note": "(tested in a mixture with another compound)", "fluorescence, % of triamterene": "0.0671%"}, {"smiles": "Clc1ccc(CSC(Cn2ccnc2)c2ccc(Cl)cc2Cl)cc1", "note": "(stereo not given)", "fluorescence, % of triamterene": "-0.071% [at 18.6 µM]"}, {"smiles": "CC(=O)[O-].CC(=O)[O-].[Hg+2]", "fluorescence, % of triamterene": "0.0304%"}, {"smiles": "C[C@@H]1O[C@@H](O[C@H]2C[C@@H](O)[C@]3(CO)[C@H]4[C@H](O)C[C@]5(C)[C@@H](C6=CC(=O)OC6)CC[C@]5(O)[C@@H]4CC[C@]3(O)C2)[C@H](O)[C@H](O)[C@H]1O", "Potency": "inactive"}, {"smiles": "CC[C@H](C)[C@H]1O[C@]2(C=C[C@@H]1C)C[C@@H]1C[C@@H](C/C=C(\\C)[C@@H](O[C@H]3C[C@H](OC)[C@@H](O[C@H]4C[C@H](OC)[C@@H](O)[C@H](C)O4)[C@H](C)O3)[C@@H](C)/C=C/C=C3\\CO[C@@H]4[C@H](O)C(C)=C[C@@H](C(=O)O1)[C@]34O)O2", "Potency": "inactive"}, {"smiles": "CC(C)C1CCC(Cc2ccc(Cl)cc2)C1(O)Cn1cncn1", "note": "(stereo not given)", "fluorescence, % of triamterene": "0.0368%"}, {"smiles": "CC(C)CC(C)(c1ccc(O)cc1)c1ccc(O)cc1", "Potency": "inactive"}, {"smiles": "Cc1c(Cl)c(=O)oc2cc(OP(=O)(OCCCl)OCCCl)ccc12", "Potency": "12.6 µM [fluorescent] (active)"}, {"smiles": "COc1ccc(OC)c(CC(C)N)c1", "note": "(stereo not given)", "fluorescence, % of triamterene": "-0.0476% [at 95.7 µM]"}, {"smiles": "Oc1cc(Cl)c(Cl)c(Cl)c1", "fluorescence, % of triamterene": "0.0031%"}, {"smiles": "Clc1ccc(CCC(Cn2ccnc2)Sc2c(Cl)cccc2Cl)cc1", "note": "(stereo not given)", "fluorescence, % of triamterene": "0.0582% [at 18.6 µM]"}, {"smiles": "CCOP(=S)(OCC)OC(Cl)C(Cl)(Cl)Cl", "note": "(stereo not given)", "fluorescence, % of triamterene": "0.0208%"}, {"smiles": "CCCCCCCCCBr", "fluorescence, % of triamterene": "0.14%"}, {"smiles": "O=C(CCl)Nc1ccccc1", "fluorescence, % of triamterene": "-0.0362%"}, {"smiles": "CCOC(=O)C1(c2ccccc2)CCN(CCC(C#N)(c2ccccc2)c2ccccc2)CC1", "Potency": "inactive"}, {"smiles": "COc1ccc(N)cc1N", "Potency": "inactive"}, {"smiles": "CC(=O)c1cc(C(C)(C)C)cc2c1CCC2(C)C", "fluorescence, % of triamterene": "0.0266%"}, {"smiles": "CC(Cc1ccc(C(C)(C)C)cc1)CN1C[C@@H](C)O[C@@H](C)C1", "note": "(stereo not given in full)", "fluorescence, % of triamterene": "0.0544%"}, {"smiles": "CC(c1ccc(O)cc1)c1ccc(O)cc1", "fluorescence, % of triamterene": "0.0134%"}, {"smiles": "c1ccc2c(c1)OCC(C1=NCCN1)O2", "note": "(stereo not given)", "fluorescence, % of triamterene": "0.0103% [at 46 µM]"}, {"smiles": "Cc1ccc(OP(=O)(Oc2ccccc2)Oc2ccccc2)cc1", "fluorescence, % of triamterene": "-0.0226% [at 95.7 µM]"}, {"smiles": "N#CC(Cl)Cl", "fluorescence, % of triamterene": "-0.143%"}, {"smiles": "[Cd+2].[Cl-].[Cl-]", "Potency": "inactive"}, {"smiles": "CCc1nn(C)c(C(=O)NCc2ccc(C(C)(C)C)cc2)c1Cl", "fluorescence, % of triamterene": "0.0404%"}, {"smiles": "FC(Cl)(Cl)Cl", "fluorescence, % of triamterene": "-0.0874%"}, {"smiles": "Nc1ccc(Sc2ccc(N)cc2)cc1", "fluorescence, % of triamterene": "-0.365%"}, {"smiles": "CC(C)N1C(=O)N(c2ccccc2)CSC1=NC(C)(C)C", "fluorescence, % of triamterene": "-0.0609%"}, {"smiles": "CN(C)C(=S)S", "Potency": "inactive"}, {"smiles": "CC(C)CC(C)N", "note": "(stereo not given)", "fluorescence, % of triamterene": "0.0042%"}, {"smiles": "CC(=O)[O-].[Tl+]", "fluorescence, % of triamterene": "-0.0365%"}, {"smiles": "NNC(=O)c1ccccc1", "fluorescence, % of triamterene": "0.684% [at 95.7 µM]"}, {"smiles": "CC(C)(O)c1cnn2c(-c3ccc(F)c(-c4c(F)cccc4C#N)c3)cnc2n1", "fluorescence, % of triamterene": "0.988%"}, {"smiles": "CCCN(CCC)CCc1c[nH]c2ccccc12", "fluorescence, % of triamterene": "-0.0057%"}, {"smiles": "ClC1=C(Cl)C2(Cl)C3C(Cl)C(Cl)CC3C1(Cl)C2(Cl)Cl", "note": "(stereo not given)", "Potency": "inactive"}]}]}
